Where “and” joins values, the source holds several entries; their conditions need not be identical. Equal values may be shown once. Inconclusive results are not listed. Calls of active or inactive are those of the source. Calls come from the whole dose curve; as a rule, active = well fitted curve in the direction sought with a large enough effect; inconclusive = small, poorly fitted or top-dose-only effect, or another doubt; inactive = no such curve, though single readings can be large; an effect the other way counts as inactive or inconclusive.
Experiments:
[1] = qHTS assay for measurement of the activity of small molecule inhibitors on Zika virus induced Caspase-3 activity in human iPSC derived neural progenitor cells (hNPCs) (AID 1224857); note: nearly all actives have a fitted effect of over 65% in size
Outline: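 Zika virus (2 FFU/cell) infection of human iPSC-derived NPCs, 6 h, following 1 h compound preincubation. Read-out: Caspase-Glo 3/7 luminescence.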

[2] = qHTS assay for measurement of the activity of small molecule inhibitors on Zika virus induced Caspase-3 activity in human astrocytoma cells (AID 1224859)
Outline: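 Caspase activation in ZIKV-infected SNB-19 cells (2 FFU/cell, 6 h) measured by Caspase-Glo 3/7 luminescence after 30 min RT; compound pre-incubated 1 h; normalised to uninfected and infected controls.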

[3] = qHTS assay to identify small molecule inhibitors of chordoma cells - UCH-1 (AID 1259355); note: nearly all actives have a fitted effect of over 55% in size
Outline: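 Luminescent ATP read-out (CellTiter-Glo, 30min at room temperature) measured viability of UCH-1 cells exposed for 48hr to test drugs at 15 concentrations, co-dosed with a five-agent combination of auranofin, camptothecin, doxorubicin, rubitecan and topotecan.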

[4] = qHTS assay to identify small molecule inhibitors of chordoma cells - UCH-2 (AID 1259356); note: series mostly up to about 46 µM
[5] = P-glycoprotein substrates identified in KB-8-5-11 adenocarcinoma cell line, qHTS therapeutic library screen (AID 1346987); note: nearly all actives have a fitted effect of over 65% in size; note: potency is the fitted concentration of half-maximal effect
Outline: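 P-gp-mediated resistance screen: KB-8-5-11 cells treated 72 h with compounds in dose-response. CellTiter-Glo viability.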

[6] = NS1 protein of Zika virus - qHTS assay to identify small molecule inhibitors in human HEK 293 cells (AID 1347053); note: series mostly up to about 46 µM; nearly all actives have a fitted effect of over 55% in size
Outline: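 Following 20 h seeding, HEK 293 cells took compound, then 1 h later ZIKV MR766 (MOI = 0.5). Incubation ran 24 h at 37 C before TR-FRET detection of NS1; a drop in signal indicates inhibition.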

Measured: Potency

CCC(=O)c1ccc(O)cc1
inactive: [1] | [2] | [3] | [4] | [5] | [6]

COc1ccc2[nH]c(S(=O)Cc3ncc(C)c(OC)c3C)nc2n1 (centres undefined)
inactive: [1] | [2] | [3] | [4] | [5] | [6]

O=C(O)[C@@H]1CSCN1
inactive: [1] | [2] | [3] | [4] | [5] | [6]

O=C(O)c1ccccc1O
inactive: [1] | [2] | [3] | [4] | [5] | [6]

Cc1ccc(C(C)C)cc2c(C)ccc1-2
inactive: [1] | [2] | [3] | [4] | [5] | [6]

CCOc1ccc2ccccc2c1C(=O)N[C@@H]1C(=O)N2[C@@H]1SC(C)(C)[C@@H]2C(=O)O
inactive: [1] | [2] | [3] | [4] | [5] | [6]

C[C@@H]1CCN(C(=O)[C@H](CCCN=C(N)N)NS(=O)(=O)c2cccc3c2NC[C@H](C)C3)[C@@H](C(=O)O)C1
inactive: [1] | [2] | [3] | [4] | [5] | [6]

CCOC(CN1CCN(CC(C)C(=O)c2ccccc2)CC1)c1ccccc1 (centres undefined)
inactive: [1] | [2] | [3] | [4] | [5] | [6]

C[C@]12CC[C@@H]3c4ccc(O)cc4CC[C@H]3[C@@H]1CC[C@@H]2OC(=O)CCC1CCCC1
active: [5] 6.51 µM and 8.2 µM
inactive: [1] | [2] | [3] | [4] | [6]

O=C(O)CC(O)C(=O)O (centres undefined)
inactive: [1] | [2] | [3] | [4] | [5] | [6]

C[C@H](N)[C@H](O)c1cccc(O)c1
inactive: [1] | [2] | [3] | [4] | [5] | [6]

CN(N=O)C(=O)N[C@@H]1[C@@H](O)[C@H](O)[C@@H](CO)O[C@@H]1O
inactive: [1] | [2] | [3] | [4] | [5] | [6]

CC(COc1ccccc1)NC(C)C(O)c1ccc(O)cc1 (centres undefined)
inactive: [1] | [2] | [3] | [4] | [5] | [6]

CC1(C)CO[C@@H](CC(=O)O)CN1
inactive: [1] | [2] | [3] | [4] | [5] | [6]

CC(C)(O)c1ccccc1CC[C@@H](SCC1(CC(=O)O)CC1)c1cccc(/C=C/c2ccc3ccc(Cl)cc3n2)c1
inactive: [1] | [2] | [3] | [4] | [5] | [6]

Cc1cc(CC(=O)O)n(C)c1C(=O)c1ccc(Cl)cc1
inactive: [1] | [2] | [3] | [4] | [5] | [6]

Nc1ccc(S(=O)(=O)Nc2nccs2)cc1
inactive: [1] | [2] | [3] | [4] | [5] | [6]

O=C(CCCN1CCN(c2ccccn2)CC1)c1ccc(F)cc1
inactive: [1] | [2] | [3] | [4] | [5] | [6]

CN1[C@@H]2CC[C@H]1CC(OC(=O)C(O)c1ccccc1)C2 (some centres undefined)
inactive: [1] | [2] | [3] | [4] | [5] | [6]

CN1CCOC(c2ccccc2)c2ccccc2C1 (centres undefined)
inactive: [1] | [2] | [3] | [4] | [5] | [6]

O=C1NS(=O)(=O)c2ccccc21
inactive: [1] | [2] | [3] | [4] | [5] | [6]

O=S(=O)(O)NC1CCCCC1
inactive: [1] | [2] | [3] | [4] | [5] | [6]

NS(=O)(=O)c1cc2c(cc1C(F)(F)F)NC(Cc1ccccc1)NS2(=O)=O (centres undefined)
inactive: [1] | [2] | [3] | [4] | [5] | [6]

CCCCC(CC)COC(=O)c1ccccc1O (centres undefined)
inactive: [1] | [2] | [3] | [4] | [5] | [6]

c1ccc2c(CC3=NCCN3)cccc2c1
inactive: [1] | [2] | [3] | [4] | [5] | [6]

CCCCOc1cc(C(=O)OCCN(CC)CC)ccc1N
inactive: [1] | [2] | [3] | [4] | [5] | [6]

CCOC(=O)[C@H](CCc1ccccc1)N[C@@H](C)C(=O)N1C(=O)N(C)C[C@H]1C(=O)O
inactive: [1] | [2] | [3] | [4] | [5] | [6]

O=C(O)[C@H](O)c1ccccc1
inactive: [1] | [2] | [3] | [4] | [5] | [6]

CC1=C(C/C=C(\C)CCC[C@H](C)CCC[C@H](C)CCCC(C)C)C(=O)c2ccccc2C1=O
inactive: [1] | [2] | [3] | [4] | [5] | [6]

— PubChem BioAssay (NCATS)
